This is an account of results in the supplement of paper PMC12067093, “Discovery and optimisation of a covalent ligand for TRIM25 and its application to targeted protein ubiquitination” (Chemical Science, 2025).

Targets with the largest changes are over-represented here; the source holds about 21,000 in all.
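Further: competitive profiling in live THP-1 cells: cysteine peptides tagged with an iodoacetamide desthiobiotin (IA-DTB) probe, intensity after compound treatment relative to DMSO-treated cells.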

UniProt Q14694, sequence (Q14694 whole entry, looked up): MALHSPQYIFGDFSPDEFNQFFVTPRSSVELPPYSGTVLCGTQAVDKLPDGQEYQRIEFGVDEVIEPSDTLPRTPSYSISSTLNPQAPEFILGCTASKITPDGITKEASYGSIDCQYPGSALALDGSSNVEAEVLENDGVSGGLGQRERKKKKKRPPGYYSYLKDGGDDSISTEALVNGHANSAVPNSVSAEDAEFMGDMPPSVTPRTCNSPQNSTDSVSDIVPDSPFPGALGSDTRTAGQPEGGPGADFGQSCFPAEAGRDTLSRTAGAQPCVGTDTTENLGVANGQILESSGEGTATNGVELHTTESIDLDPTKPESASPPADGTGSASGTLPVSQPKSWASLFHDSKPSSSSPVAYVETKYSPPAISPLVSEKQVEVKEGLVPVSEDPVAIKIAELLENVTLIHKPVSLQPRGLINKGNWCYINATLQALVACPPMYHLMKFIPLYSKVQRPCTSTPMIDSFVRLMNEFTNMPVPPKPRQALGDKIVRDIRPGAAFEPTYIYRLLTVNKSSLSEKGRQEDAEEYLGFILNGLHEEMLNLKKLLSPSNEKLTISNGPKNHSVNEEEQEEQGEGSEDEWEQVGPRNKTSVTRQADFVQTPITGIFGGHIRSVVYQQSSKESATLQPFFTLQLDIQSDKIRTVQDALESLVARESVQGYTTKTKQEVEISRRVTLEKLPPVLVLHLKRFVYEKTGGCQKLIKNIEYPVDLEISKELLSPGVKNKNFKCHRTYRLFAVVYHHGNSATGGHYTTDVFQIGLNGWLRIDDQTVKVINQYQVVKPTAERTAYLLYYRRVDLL
UniProt Q9NPD8, sequence (Q9NPD8 whole entry, looked up): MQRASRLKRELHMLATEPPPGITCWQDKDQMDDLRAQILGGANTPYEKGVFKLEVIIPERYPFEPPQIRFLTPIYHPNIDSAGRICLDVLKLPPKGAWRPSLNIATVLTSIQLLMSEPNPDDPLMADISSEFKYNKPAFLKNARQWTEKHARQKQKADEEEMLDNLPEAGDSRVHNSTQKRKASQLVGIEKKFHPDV
UniProt Q70CQ2, sequence (Q70CQ2 whole entry, looked up): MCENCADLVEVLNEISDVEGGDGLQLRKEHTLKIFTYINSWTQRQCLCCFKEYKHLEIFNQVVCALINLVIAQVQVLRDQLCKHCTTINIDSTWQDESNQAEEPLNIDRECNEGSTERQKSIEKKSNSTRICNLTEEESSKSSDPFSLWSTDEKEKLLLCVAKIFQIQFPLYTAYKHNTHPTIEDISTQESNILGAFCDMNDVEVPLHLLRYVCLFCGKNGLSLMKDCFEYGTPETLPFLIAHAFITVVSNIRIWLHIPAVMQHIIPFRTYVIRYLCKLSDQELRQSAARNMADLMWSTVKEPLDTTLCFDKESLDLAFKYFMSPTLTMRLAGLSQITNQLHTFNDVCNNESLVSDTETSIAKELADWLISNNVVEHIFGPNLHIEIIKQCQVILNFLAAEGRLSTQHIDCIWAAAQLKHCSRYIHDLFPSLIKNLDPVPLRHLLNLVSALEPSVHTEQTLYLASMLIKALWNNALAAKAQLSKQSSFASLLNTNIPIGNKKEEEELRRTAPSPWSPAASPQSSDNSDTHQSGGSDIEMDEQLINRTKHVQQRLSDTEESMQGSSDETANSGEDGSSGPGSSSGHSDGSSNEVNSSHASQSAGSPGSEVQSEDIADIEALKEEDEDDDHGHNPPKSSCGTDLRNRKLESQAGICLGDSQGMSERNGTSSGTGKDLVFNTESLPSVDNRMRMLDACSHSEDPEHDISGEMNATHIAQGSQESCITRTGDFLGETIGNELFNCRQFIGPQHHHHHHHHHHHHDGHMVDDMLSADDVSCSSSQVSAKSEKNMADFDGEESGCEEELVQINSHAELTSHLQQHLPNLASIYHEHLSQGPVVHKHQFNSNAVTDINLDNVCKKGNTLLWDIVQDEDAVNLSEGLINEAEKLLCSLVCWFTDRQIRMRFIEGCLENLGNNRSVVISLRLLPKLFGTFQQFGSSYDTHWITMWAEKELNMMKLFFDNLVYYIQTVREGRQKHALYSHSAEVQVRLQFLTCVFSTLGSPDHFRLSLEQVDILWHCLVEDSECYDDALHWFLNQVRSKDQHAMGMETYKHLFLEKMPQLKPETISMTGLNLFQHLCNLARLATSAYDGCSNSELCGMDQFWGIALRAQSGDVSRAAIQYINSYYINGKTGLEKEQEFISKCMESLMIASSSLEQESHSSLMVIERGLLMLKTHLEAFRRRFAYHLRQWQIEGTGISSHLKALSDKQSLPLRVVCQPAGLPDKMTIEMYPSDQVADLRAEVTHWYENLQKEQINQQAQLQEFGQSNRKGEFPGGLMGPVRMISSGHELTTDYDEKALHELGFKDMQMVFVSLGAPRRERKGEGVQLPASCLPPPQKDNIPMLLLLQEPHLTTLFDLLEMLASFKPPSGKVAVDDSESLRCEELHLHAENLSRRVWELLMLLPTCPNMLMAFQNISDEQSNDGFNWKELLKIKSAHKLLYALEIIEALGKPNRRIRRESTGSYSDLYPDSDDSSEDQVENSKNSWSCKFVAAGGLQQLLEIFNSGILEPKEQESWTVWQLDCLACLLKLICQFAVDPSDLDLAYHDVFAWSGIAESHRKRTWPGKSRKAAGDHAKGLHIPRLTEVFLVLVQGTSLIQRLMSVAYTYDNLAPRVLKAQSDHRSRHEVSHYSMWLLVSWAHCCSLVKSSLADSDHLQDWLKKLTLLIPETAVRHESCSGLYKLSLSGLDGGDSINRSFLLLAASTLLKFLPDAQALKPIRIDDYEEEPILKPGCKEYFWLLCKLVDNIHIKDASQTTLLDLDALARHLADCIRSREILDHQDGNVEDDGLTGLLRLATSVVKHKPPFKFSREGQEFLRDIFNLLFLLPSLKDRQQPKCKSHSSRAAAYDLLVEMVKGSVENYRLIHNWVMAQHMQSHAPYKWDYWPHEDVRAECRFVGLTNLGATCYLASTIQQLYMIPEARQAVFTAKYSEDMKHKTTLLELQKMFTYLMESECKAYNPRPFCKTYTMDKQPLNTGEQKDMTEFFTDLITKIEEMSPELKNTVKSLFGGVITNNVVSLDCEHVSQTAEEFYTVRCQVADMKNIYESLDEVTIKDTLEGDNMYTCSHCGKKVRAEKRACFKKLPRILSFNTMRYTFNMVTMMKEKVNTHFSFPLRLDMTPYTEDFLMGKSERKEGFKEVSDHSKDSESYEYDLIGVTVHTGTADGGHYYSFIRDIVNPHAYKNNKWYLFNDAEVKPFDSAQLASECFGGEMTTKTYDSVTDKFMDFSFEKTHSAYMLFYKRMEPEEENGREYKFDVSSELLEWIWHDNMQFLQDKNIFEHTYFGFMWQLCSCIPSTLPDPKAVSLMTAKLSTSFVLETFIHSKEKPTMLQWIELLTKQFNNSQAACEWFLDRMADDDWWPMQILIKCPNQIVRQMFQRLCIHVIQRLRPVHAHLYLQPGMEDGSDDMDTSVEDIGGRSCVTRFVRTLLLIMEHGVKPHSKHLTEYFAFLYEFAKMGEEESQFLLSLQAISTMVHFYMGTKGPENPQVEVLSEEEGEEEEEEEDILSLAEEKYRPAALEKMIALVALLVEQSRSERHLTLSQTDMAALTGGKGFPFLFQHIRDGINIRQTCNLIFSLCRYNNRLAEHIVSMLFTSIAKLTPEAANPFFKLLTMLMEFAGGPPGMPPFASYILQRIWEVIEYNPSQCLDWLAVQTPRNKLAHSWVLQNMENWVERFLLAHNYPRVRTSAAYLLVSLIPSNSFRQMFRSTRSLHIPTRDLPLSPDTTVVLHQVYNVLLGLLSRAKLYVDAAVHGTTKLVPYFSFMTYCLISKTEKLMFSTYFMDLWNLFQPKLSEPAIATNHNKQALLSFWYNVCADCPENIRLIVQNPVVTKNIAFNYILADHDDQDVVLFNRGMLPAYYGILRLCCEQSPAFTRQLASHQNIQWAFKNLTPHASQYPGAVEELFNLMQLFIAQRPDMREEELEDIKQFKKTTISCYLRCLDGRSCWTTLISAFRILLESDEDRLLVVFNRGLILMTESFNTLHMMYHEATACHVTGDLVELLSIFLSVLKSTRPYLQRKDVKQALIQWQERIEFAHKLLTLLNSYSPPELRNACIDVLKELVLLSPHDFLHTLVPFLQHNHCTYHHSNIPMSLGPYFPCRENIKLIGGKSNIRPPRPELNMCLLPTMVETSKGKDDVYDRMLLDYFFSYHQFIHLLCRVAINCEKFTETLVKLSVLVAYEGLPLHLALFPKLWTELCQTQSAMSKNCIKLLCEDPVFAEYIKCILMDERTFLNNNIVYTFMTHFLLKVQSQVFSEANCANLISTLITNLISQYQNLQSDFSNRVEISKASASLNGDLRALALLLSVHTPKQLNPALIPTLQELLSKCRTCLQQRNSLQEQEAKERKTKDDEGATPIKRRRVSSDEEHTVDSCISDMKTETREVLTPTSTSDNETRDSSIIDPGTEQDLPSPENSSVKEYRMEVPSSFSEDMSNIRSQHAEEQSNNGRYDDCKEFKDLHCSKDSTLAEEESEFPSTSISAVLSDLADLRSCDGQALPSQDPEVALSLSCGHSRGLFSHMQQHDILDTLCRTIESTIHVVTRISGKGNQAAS
UniProt Q99614, sequence (Q99614 whole entry, looked up): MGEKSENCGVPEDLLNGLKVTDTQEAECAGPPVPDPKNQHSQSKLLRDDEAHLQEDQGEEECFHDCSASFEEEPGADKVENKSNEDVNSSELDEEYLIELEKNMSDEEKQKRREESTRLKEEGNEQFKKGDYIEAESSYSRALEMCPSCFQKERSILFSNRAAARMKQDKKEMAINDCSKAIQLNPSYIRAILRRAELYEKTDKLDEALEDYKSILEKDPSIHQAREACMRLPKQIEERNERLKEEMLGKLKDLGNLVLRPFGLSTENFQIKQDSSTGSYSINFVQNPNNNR
UniProt Q9GZX9, sequence (Q9GZX9 whole entry, looked up): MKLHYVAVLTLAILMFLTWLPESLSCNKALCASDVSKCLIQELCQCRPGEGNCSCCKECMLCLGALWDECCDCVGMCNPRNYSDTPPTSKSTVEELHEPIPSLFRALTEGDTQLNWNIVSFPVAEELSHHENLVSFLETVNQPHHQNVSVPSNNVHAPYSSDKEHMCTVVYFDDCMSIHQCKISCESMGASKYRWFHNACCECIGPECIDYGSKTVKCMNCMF

Compound in one assay: Cc1cc(ccc1-c1ccccc1)C(=O)N1CCCN(CC1)C(=O)CCl [compound 10]
Nature of the assay: probe-labelled cysteine peptide fold change vs DMSO (competition) (log2 fold change); higher = less target engagement (more negative = stronger competition). The settings on record: 10 µM; THP-1; incubation time: 4 h.
Consider “TSPYL1_Q9H0U9_375_NQDLICSFFTWFSDHSLPESDK (UniProt Q9H0U9)”, for which the “probe-labelled cysteine peptide fold change” value was found to be 0.781.
As to “TRIM25_Q14258_498_FTYCSQVLGLHCYK (UniProt Q14258)”, the “probe-labelled cysteine peptide fold change” value was -1.23.
On the same count and under the same terms, the figure for “UBE2T_Q9NPD8_24_ELHMLATEPPPGITCWQDK (UniProt Q9NPD8)” is -0.209.
The same measure, in the same setting: the figure for “UROS_P10746_119_IGLDTEGETCGNAEK (UniProt P10746)” is -0.0553; for “TRMT2A_Q8IZ69_463_VIGVELCPEAVEDAR (UniProt Q8IZ69)” it is -0.181.
Still for that read-out and setting: the figure for “TTLL12_Q14166_126_ESGLQAAHPNSIFLIDHAWTCR (UniProt Q14166)” is 0.0995; for “UBR4_Q5T4S7_2618+2619_QLEGDCCSFITQLVNHFWK (UniProt Q5T4S7)” it is 0.0442.
Turning to “TRANK1_O15050_1930_QHGCLLEAAR (UniProt O15050)”, the “probe-labelled cysteine peptide fold change” value is -0.0687.
Take “UBR7_Q8N806_137_YNDNFFGLYCICK (UniProt Q8N806)”: the “probe-labelled cysteine peptide fold change” value worked out at 0.0481.
Take “USP34_Q70CQ2_3118_SNIRPPRPELNMCLLPTMVETSK (UniProt Q70CQ2)”: the “probe-labelled cysteine peptide fold change” value was determined as 0.146.
As for “TTC1_Q99614_178_EMAINDCSK (UniProt Q99614)”, the “probe-labelled cysteine peptide fold change” value turned out to be 0.303.
Same read-out and setting: the same measure for “UBR2_Q8IWV8_1360_ILSDEDKPLFGPLPCR (UniProt Q8IWV8)”: -0.203; for “UBA7_P41226_829_CQNYGIPPVNR (UniProt P41226)”: -0.03; for “TRIP6_Q15654_339+342_CATCSQPILDR (UniProt Q15654)”: 0.045.
For “TWSG1_Q9GZX9_185_ISCESMGASK (UniProt Q9GZX9)”, the “probe-labelled cysteine peptide fold change” value is -0.121.
Same read-out and setting: the same measure for “TRIM59_Q8IWR1_10+13_MHNFEEELTCPICYSIFEDPR<|>IFT80_Q9P2H3-3_10+13_MHNFEEELTCPICYSIFEDPR (UniProt Q9P2H3+Q8IWR1)”: -0.194; for “VPS16_Q9H269_763_SPIGYLPFVEICMK (UniProt Q9H269)”: 0.149; for “TSTA3_Q13630_116_VVSCLSTCIFPDK (UniProt Q13630)”: -0.0711.
Still for that read-out and setting: the same measure for “TRIM25_Q14258_119_TCLVCMASFCQEHLQPHFDSPAFQDHPLQPPVR (UniProt Q14258)”: 0.371; for “UBR7_Q8N806_99+101_CDCGNSK (UniProt Q8N806)”: -0.364; for “VPS41_P49754_638_DSTHCPLEK (UniProt P49754)”: -0.172.
The same measure, in the same setting: the figure for “UBR4_Q5T4S7_2554_AVQCLNTSSK (UniProt Q5T4S7)” is -0.27; for “UQCRC1_P31930_154_AVELLGDIVQNCSLEDSQIEK (UniProt P31930)” it is 0.114.
Regarding “TPRKB_Q9Y3C4_167_LSSQEESIGTLLDAIICR (UniProt Q9Y3C4)”, the “probe-labelled cysteine peptide fold change” value came out at 0.0132.
On the same count and under the same terms, the figure for “TRIM59_Q8IWR1_208_SFLTALCDVGNLINQEYTPQIER<|>IFT80_Q9P2H3-3_208_SFLTALCDVGNLINQEYTPQIER (UniProt Q9P2H3+Q8IWR1)” is 0.237; for “TPRA1_Q86W33_296_CQVDETEEPDVHLPQPYAVAR (UniProt Q86W33)” it is -0.418.
For “VPS13C_Q709C8_2289_GIEHSLIEENCGVVVESIQVTLECGLGHR (UniProt Q709C8)”, the “probe-labelled cysteine peptide fold change” value is -0.105.
As for “USP10_Q14694_456_VQRPCTSTPMIDSFVR (UniProt Q14694)”, the “probe-labelled cysteine peptide fold change” value is -0.0395.
“TRNAU1AP_Q9NX07_157_ALTECQGAVGLGSKPVR (UniProt Q9NX07)”: the “probe-labelled cysteine peptide fold change” value was -0.212.
For “USP22_Q9UPT9_171_KITSNCTIGLR (UniProt Q9UPT9)”, the “probe-labelled cysteine peptide fold change” value was -0.315.
Same read-out and setting: the figure for “TXNDC9_O14530_94_ESENVVCHFYR (UniProt O14530)” is -0.0612; for “TRRAP_Q9Y4A5_2513_STPIGTSCQGAMLPSITNVINLADSHDR (UniProt Q9Y4A5)” it is 0.223.
For “USP3_Q9Y6I4_385_SFTDLEELDETELYMCHK (UniProt Q9Y6I4)”, the “probe-labelled cysteine peptide fold change” value is -0.114.
For the target “UBAP2_Q5T6F2_71_NQDECIVALHDCNGDVNK (UniProt Q5T6F2)”, the “probe-labelled cysteine peptide fold change” value is 0.0613.
Still for that read-out and setting: the figure for “USP3_Q9Y6I4_98_CDDFVVNDTK (UniProt Q9Y6I4)” is -0.0308; for “UBN1_Q9NPG3_711_VGGVLCTEEK (UniProt Q9NPG3)” it is -0.0763; for “UBL7_Q96S82_66_LQESVPDPELIDLIYCGR (UniProt Q96S82)” it is -0.109.
On to “UBR4_Q5T4S7_2619_QLEGDCCSFITQLVNHFWK (UniProt Q5T4S7)”, for which the “probe-labelled cysteine peptide fold change” value is -0.0425.

Still in this assay, the particulars now being: 50 µM; THP-1; incubation time: 4 h.
Take “TSPYL1_Q9H0U9_375_NQDLICSFFTWFSDHSLPESDK (UniProt Q9H0U9)”: the “probe-labelled cysteine peptide fold change” value worked out at 1.06.
Still for that read-out and setting: the same measure for “TRIM25_Q14258_498_FTYCSQVLGLHCYK (UniProt Q14258)”: -2.92; for “UBE2T_Q9NPD8_24_ELHMLATEPPPGITCWQDK (UniProt Q9NPD8)”: -0.165; for “UROS_P10746_119_IGLDTEGETCGNAEK (UniProt P10746)”: -0.0029.
Same read-out and setting: the same measure for “TRMT2A_Q8IZ69_463_VIGVELCPEAVEDAR (UniProt Q8IZ69)”: -1.16; for “TTLL12_Q14166_126_ESGLQAAHPNSIFLIDHAWTCR (UniProt Q14166)”: 0.0514.
For “UBR4_Q5T4S7_2618+2619_QLEGDCCSFITQLVNHFWK (UniProt Q5T4S7)”, the “probe-labelled cysteine peptide fold change” value is -1.45.
Still for that read-out and setting: the figure for “TRANK1_O15050_1930_QHGCLLEAAR (UniProt O15050)” is -0.106.
Same read-out and setting: the figure for “UBR7_Q8N806_137_YNDNFFGLYCICK (UniProt Q8N806)” is -0.0777.
Consider “USP34_Q70CQ2_3118_SNIRPPRPELNMCLLPTMVETSK (UniProt Q70CQ2)”, for which the “probe-labelled cysteine peptide fold change” value is -0.174.
Still for that read-out and setting: the figure for “TTC1_Q99614_178_EMAINDCSK (UniProt Q99614)” is -0.13; for “UBR2_Q8IWV8_1360_ILSDEDKPLFGPLPCR (UniProt Q8IWV8)” it is -0.412; for “UBA7_P41226_829_CQNYGIPPVNR (UniProt P41226)” it is 0.153.
Take “TRIP6_Q15654_339+342_CATCSQPILDR (UniProt Q15654)”: the “probe-labelled cysteine peptide fold change” value is -0.28.
On the same count and under the same terms, the figure for “TWSG1_Q9GZX9_185_ISCESMGASK (UniProt Q9GZX9)” is -0.0863; for “TRIM59_Q8IWR1_10+13_MHNFEEELTCPICYSIFEDPR<|>IFT80_Q9P2H3-3_10+13_MHNFEEELTCPICYSIFEDPR (UniProt Q9P2H3+Q8IWR1)” it is -1.63; for “VPS16_Q9H269_763_SPIGYLPFVEICMK (UniProt Q9H269)” it is 0.152.
Regarding “TSTA3_Q13630_116_VVSCLSTCIFPDK (UniProt Q13630)”, the “probe-labelled cysteine peptide fold change” value is -1.67.
On the same count and under the same terms, the same measure for “TRIM25_Q14258_119_TCLVCMASFCQEHLQPHFDSPAFQDHPLQPPVR (UniProt Q14258)”: 0.313; for “UBR7_Q8N806_99+101_CDCGNSK (UniProt Q8N806)”: -1.41; for “VPS41_P49754_638_DSTHCPLEK (UniProt P49754)”: -0.152.
Still for that read-out and setting: the same measure for “UBR4_Q5T4S7_2554_AVQCLNTSSK (UniProt Q5T4S7)”: -0.543; for “UQCRC1_P31930_154_AVELLGDIVQNCSLEDSQIEK (UniProt P31930)”: 0.272; for “TPRKB_Q9Y3C4_167_LSSQEESIGTLLDAIICR (UniProt Q9Y3C4)”: -0.163.
On the same count and under the same terms, the same measure for “TRIM59_Q8IWR1_208_SFLTALCDVGNLINQEYTPQIER<|>IFT80_Q9P2H3-3_208_SFLTALCDVGNLINQEYTPQIER (UniProt Q9P2H3+Q8IWR1)”: -0.00617.
“TPRA1_Q86W33_296_CQVDETEEPDVHLPQPYAVAR (UniProt Q86W33)”: the “probe-labelled cysteine peptide fold change” value is -1.52.
The same measure, in the same setting: the figure for “VPS13C_Q709C8_2289_GIEHSLIEENCGVVVESIQVTLECGLGHR (UniProt Q709C8)” is -0.0661.
Consider “USP10_Q14694_456_VQRPCTSTPMIDSFVR (UniProt Q14694)”, for which the “probe-labelled cysteine peptide fold change” value was -0.00663.
The same measure, in the same setting: the same measure for “TRNAU1AP_Q9NX07_157_ALTECQGAVGLGSKPVR (UniProt Q9NX07)”: -0.171; for “USP22_Q9UPT9_171_KITSNCTIGLR (UniProt Q9UPT9)”: -0.757.
Turning to “TXNDC9_O14530_94_ESENVVCHFYR (UniProt O14530)”, the “probe-labelled cysteine peptide fold change” value is -0.0184.
The same measure, in the same setting: the same measure for “TRRAP_Q9Y4A5_2513_STPIGTSCQGAMLPSITNVINLADSHDR (UniProt Q9Y4A5)”: 0.295; for “USP3_Q9Y6I4_385_SFTDLEELDETELYMCHK (UniProt Q9Y6I4)”: -0.984; for “UBAP2_Q5T6F2_71_NQDECIVALHDCNGDVNK (UniProt Q5T6F2)”: -0.0464.
For “USP3_Q9Y6I4_98_CDDFVVNDTK (UniProt Q9Y6I4)”, the “probe-labelled cysteine peptide fold change” value is -0.0909.
Take “UBN1_Q9NPG3_711_VGGVLCTEEK (UniProt Q9NPG3)”: the “probe-labelled cysteine peptide fold change” value worked out at 0.0664.
Same read-out and setting: the figure for “UBL7_Q96S82_66_LQESVPDPELIDLIYCGR (UniProt Q96S82)” is -0.328; for “UBR4_Q5T4S7_2619_QLEGDCCSFITQLVNHFWK (UniProt Q5T4S7)” it is -0.45.
